Here are results for 38 compounds from PubChem BioAssay (Tox21).

Records with an inconclusive call do not appear. Entries that show only a call come without a potency. Calls of active or inactive are those of the source. Unless noted, the call rests on the fitted dose curve; in most records, active means well fitted cell-killing curve with a large enough effect in the repeat runs (not every such curve was filed as active); inconclusive means weak or mixed curves, or effect the other way; inactive means no such curve, though single readings can be large or run the other way.
Potency means the concentration at half of the fitted maximal effect.

Sequence of Nuclear receptor subfamily 1 group I member 3 (Homo sapiens) (Q14994 whole entry, looked up): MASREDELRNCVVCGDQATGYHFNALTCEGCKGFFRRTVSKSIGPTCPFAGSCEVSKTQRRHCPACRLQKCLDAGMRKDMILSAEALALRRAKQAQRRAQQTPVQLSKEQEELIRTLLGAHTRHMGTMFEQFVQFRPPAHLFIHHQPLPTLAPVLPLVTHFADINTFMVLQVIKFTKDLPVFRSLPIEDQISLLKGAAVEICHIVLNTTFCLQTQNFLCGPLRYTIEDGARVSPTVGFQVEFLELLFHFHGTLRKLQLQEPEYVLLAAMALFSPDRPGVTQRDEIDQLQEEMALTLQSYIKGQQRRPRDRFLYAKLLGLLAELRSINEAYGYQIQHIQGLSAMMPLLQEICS

One assay has as its target Nuclear receptor subfamily 1 group I member 3 (Homo sapiens) (UniProt Q14994). In words: qHTS assay to identify small molecule agonists of the constitutive androstane receptor (CAR) signaling pathway (AID 1224839; active means well fitted activation curve with a large enough effect in the repeat runs; further: nearly all actives have a fitted effect of over 15% in size;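 on activation: HepG2 cells stably carrying human CAR and a CYP2B6 luciferase reporter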). The settings on record: HepG2 hCAR CYP2B6-luciferase, agonist mode, 24 h; series mostly up to 92.4 µM. The method, boiled down: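 Double-stable HepG2 cells (hCAR, CYP2B6-2.2kb) seeded 4 h before compound addition. Exposure 24 h with 0.75 uM PK11195 final. Luciferase detected by ONE-Glo.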
Consider `COc1ccc2c(c1OC)C(=O)O[C@@H]2[C@H]1c2cc3c(cc2CCN1C)OCO3`, for which the Potency result is “inactive”.

On to `CC(Cc1ccc(OCC(=O)O)cc1)NCC(O)c1csc(C(F)(F)F)n1` (centres undefined), for which the Potency entry was “inactive”.

Regarding `Nc1ccc(Cl)cc1C(=O)c1ccccc1F`, the Potency was 23.7 µM (active).

Regarding `O=c1c2ccccc2c(=O)c2c1cc(Cl)c1[nH]c3c([nH]c12)c(Cl)cc1c(=O)c2ccccc2c(=O)c13`, the Potency entry was “inactive”.

On to `C=Cc1cccc(CCl)c1`, for which the Potency entry is “inactive”.

For the compound `CCC(C)Br` (centres undefined), the Potency entry is “inactive”.

For `OCC(Br)CBr` (centres undefined), the Potency result was “inactive”.

`ClC1=C(Cl)[C@]2(Cl)[C@H]3[C@H]([C@@H]4C=C[C@H]3C4)[C@@]1(Cl)C2(Cl)Cl`: the Potency was 13.7 µM (active).

On to `Oc1ccc(Cl)c(Cl)c1`, for which the Potency result is “inactive”.

On to `Cc1ccc(C)c2ccccc12`, for which the Potency entry is “inactive”.

`COc1cnc(OC)n2nc(NS(=O)(=O)c3c(OCC(F)F)cccc3C(F)(F)F)nc12`: the Potency entry is “inactive”.

With `CC(O)C(=O)[O][Hg][c]1ccccc1` (centres undefined), the Potency result was “inactive”.

Consider `CCCCCON=O`, for which the Potency entry is “inactive”.

On to `CNC(=O)/C=C(\C)OP(=O)(OC)OC`, for which the Potency entry is “inactive”.

Take `CC[N+]1(CC)CCC(OC(=O)C(O)(c2ccccc2)c2ccccc2)C1` (centres undefined): the Potency entry is “inactive”.

For the compound `C[C@@H]1CC2=CC(=O)CC[C@@H]2[C@H]2CC[C@@]3(C)[C@@H](CC[C@]3(C)O)[C@@H]21`, the Potency entry was “inactive”.

Take `CC(=O)C(Cl)C(=O)N(C)C` (centres undefined): the Potency result is “inactive”.

As for `Clc1ccc(C2(Cn3cncn3)OCCO2)c(Cl)c1`, the Potency entry is “inactive”.

For the compound `CSC(C)(C)/C=N/O`, the Potency result was “inactive”.

Consider `Nc1cc(Cl)ccc1Cl`, for which the Potency entry was “inactive”.

On to `CC[C@H](C)[C@H]1O[C@]2(C=C[C@@H]1C)C[C@@H]1C[C@@H](C/C=C(\C)[C@@H](O[C@H]3C[C@H](OC)[C@@H](O[C@H]4C[C@H](OC)[C@@H](NC)[C@H](C)O4)[C@H](C)O3)[C@@H](C)/C=C/C=C3\CO[C@@H]4[C@H](O)C(C)=C[C@@H](C(=O)O1)[C@]34O)O2`, for which the Potency entry is “inactive”.

As to `N#CCCl`, the Potency result was “inactive”.

Consider `CN=C=O`, for which the Potency result is “inactive”.

System in another assay: not listed separately
In words: qHTS assay to identify small molecule antagonists of the estrogen related receptor signaling pathway with the pleiotropic PPARgamma coactivator (PGC) from Tox21 10K library - cell viability counter screen (AID 1224840). Further: nearly all actives have a fitted effect of over 40% in size. As to conditions: PGC/ERR reporter cells viability, CellTiter-Fluor, 17.5 h; series mostly up to 92.4 µM. The method, boiled down: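 Compounds in DMSO, alongside positive and negative controls, were pinned onto PGC/ERR cells (2,000 per well). Exposure lasted 17.5 hours at 37 C, followed by a 30-minute CellTiter-Fluor incubation and fluorescence reading.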
For orientation: qHTS replaces the single test concentration by a dilution series.
As for `CC(Cc1ccc(OCC(=O)O)cc1)NCC(O)c1csc(C(F)(F)F)n1` (centres undefined), the Potency result was “inactive”.

On to `Nc1ccc(Cl)cc1C(=O)c1ccccc1F`, for which the Potency entry is “inactive”.

With `O=c1c2ccccc2c(=O)c2c1cc(Cl)c1[nH]c3c([nH]c12)c(Cl)cc1c(=O)c2ccccc2c(=O)c13`, the Potency result is “inactive”.

As for `CCc1cccc(C)c1N(C(=O)CCl)[C@@H](C)COC`, the Potency result is “inactive”.

On to `C=Cc1cccc(CCl)c1`, for which the Potency entry was “inactive”.

As to `CNC(C)(C)Cc1ccccc1`, the Potency result is “inactive”.

Regarding `CCC(C)Br` (centres undefined), the Potency entry is “inactive”.

In the case of `OCC(Br)CBr` (centres undefined), the Potency result is “inactive”.

As for `ClC1=C(Cl)[C@]2(Cl)[C@H]3[C@H]([C@@H]4C=C[C@H]3C4)[C@@]1(Cl)C2(Cl)Cl`, the Potency entry was “inactive”.

`CCOP(=S)(OCC)SC(CCl)N1C(=O)c2ccccc2C1=O` (centres undefined): the Potency result is “inactive”.

As for `Oc1ccc(Cl)c(Cl)c1`, the Potency entry is “inactive”.

For the compound `COC(=O)C(C)N(C(=O)c1ccco1)c1c(C)cccc1C` (centres undefined), the Potency entry was “inactive”.

As to `COP(=S)(NC(C)C)Oc1ccc(C)cc1[N+](=O)[O-]` (centres undefined), the Potency result is “inactive”.

Regarding `Clc1ccc(C(Cl)(Cl)Cl)cc1Cl`, the Potency result is “inactive”.

Turning to `Cc1ccc(C)c2ccccc12`, the Potency result is “inactive”.

As to `COc1cnc(OC)n2nc(NS(=O)(=O)c3c(OCC(F)F)cccc3C(F)(F)F)nc12`, the Potency result is “inactive”.

Regarding `CC(O)C(=O)[O][Hg][c]1ccccc1` (centres undefined), the Potency is 3.06 µM (active).

As for `CCCCCON=O`, the Potency entry was “inactive”.

In the case of `CNC(=O)/C=C(\C)OP(=O)(OC)OC`, the Potency entry is “inactive”.

Take `CC(C)N(C(=O)SC/C(Cl)=C/Cl)C(C)C`: the Potency result was “inactive”.

Turning to `CC[N+]1(CC)CCC(OC(=O)C(O)(c2ccccc2)c2ccccc2)C1` (centres undefined), the Potency entry is “inactive”.

Regarding `[O]=[Cr](=[O])([OH])[O][Cr](=[O])(=[O])[OH]`, the Potency is 3.85 µM (active).

In the case of `C[C@@H]1CC2=CC(=O)CC[C@@H]2[C@H]2CC[C@@]3(C)[C@@H](CC[C@]3(C)O)[C@@H]21`, the Potency result is “inactive”.

Turning to `CCCCc1ccccc1`, the Potency entry is “inactive”.

In the case of `CC(=O)C(Cl)C(=O)N(C)C` (centres undefined), the Potency result is “inactive”.

As to `Clc1ccc(C2(Cn3cncn3)OCCO2)c(Cl)c1`, the Potency entry is “inactive”.

Consider `COc1c2c(cc3c1OCO3)CCN(C)C2`, for which the Potency entry is “inactive”.

Take `CNC(=O)Oc1cc(C)cc(C(C)C)c1`: the Potency result is “inactive”.

For `CSC(C)(C)/C=N/O`, the Potency entry is “inactive”.

`Nc1cc(Cl)ccc1Cl`: the Potency entry is “inactive”.

Take `C=CCBr`: the Potency entry was “inactive”.

For `CC[C@H](C)[C@H]1O[C@]2(C=C[C@@H]1C)C[C@@H]1C[C@@H](C/C=C(\C)[C@@H](O[C@H]3C[C@H](OC)[C@@H](O[C@H]4C[C@H](OC)[C@@H](NC)[C@H](C)O4)[C@H](C)O3)[C@@H](C)/C=C/C=C3\CO[C@@H]4[C@H](O)C(C)=C[C@@H](C(=O)O1)[C@]34O)O2`, the Potency is 6.86 µM (active).

For `N#CCCl`, the Potency entry is “inactive”.

With `c1cc[n+]2c(c1)-c1cccc[n+]1CC2`, the Potency result was “inactive”.

As to `CN=C=O`, the Potency entry was “inactive”.

For `O=C1C[C@@H]2OCC=C3CN4CC[C@]56c7ccccc7N1[C@H]5[C@H]2[C@H]3C[C@H]46`, the Potency entry was “inactive”.

System in another assay: not listed separately
In words: qHTS assay to identify small molecule antagonists of the estrogen related receptor signaling pathway with the pleiotropic PPARgamma coactivator (PGC) from Tox21 10K library (AID 1224841; call rule not given here; further: actives are mostly falling curves and most rising ones were filed inactive; nearly all actives have a fitted effect of over 50% in size). The settings on record: PGC/ERR reporter cell line, ONE-Glo luciferase, 18 h; series mostly up to 92.4 µM. The procedure, abridged: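 Compound exposure ran 18 hours at 37 C in PGC/ERR cells (2,000/well) that had first rested 6 hours in a 37 C/5% CO2 incubator. Luciferase activity was then detected with One-Glo after a 30-minute room-temperature step.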
Consider `CCOP(=S)(OCC)SC(CCl)N1C(=O)c2ccccc2C1=O` (centres undefined), for which the Potency result was “inactive”.

`Oc1ccc(Cl)c(Cl)c1`: the Potency result is “inactive”.

As for `COC(=O)C(C)N(C(=O)c1ccco1)c1c(C)cccc1C` (centres undefined), the Potency entry was “inactive”.

For the compound `COc1cnc(OC)n2nc(NS(=O)(=O)c3c(OCC(F)F)cccc3C(F)(F)F)nc12`, the Potency result is “inactive”.

As to `CC(O)C(=O)[O][Hg][c]1ccccc1` (centres undefined), the Potency is 4.86 µM (active).

In the case of `CCCCCON=O`, the Potency is 30.7 µM (active).

In the case of `CNC(=O)/C=C(\C)OP(=O)(OC)OC`, the Potency result was “inactive”.

For the compound `CCC1COC(Cn2cncn2)(c2ccc(Cl)cc2Cl)O1` (centres undefined), the Potency is 61.1 µM (active).

In the case of `Nc1cc(Cl)ccc1Cl`, the Potency result was “inactive”.

Take `CN=C=O`: the Potency result is “inactive”.
